Experiment [1] addresses Tyrosine-protein kinase CSK (Homo sapiens) (UniProt P41240). The note with it: at 1 µM.
Experiment [2] deals with T1, Discoidin domain-containing receptor 2 (Homo sapiens) (UniProt Q16832).
T1 sequence (whole entry): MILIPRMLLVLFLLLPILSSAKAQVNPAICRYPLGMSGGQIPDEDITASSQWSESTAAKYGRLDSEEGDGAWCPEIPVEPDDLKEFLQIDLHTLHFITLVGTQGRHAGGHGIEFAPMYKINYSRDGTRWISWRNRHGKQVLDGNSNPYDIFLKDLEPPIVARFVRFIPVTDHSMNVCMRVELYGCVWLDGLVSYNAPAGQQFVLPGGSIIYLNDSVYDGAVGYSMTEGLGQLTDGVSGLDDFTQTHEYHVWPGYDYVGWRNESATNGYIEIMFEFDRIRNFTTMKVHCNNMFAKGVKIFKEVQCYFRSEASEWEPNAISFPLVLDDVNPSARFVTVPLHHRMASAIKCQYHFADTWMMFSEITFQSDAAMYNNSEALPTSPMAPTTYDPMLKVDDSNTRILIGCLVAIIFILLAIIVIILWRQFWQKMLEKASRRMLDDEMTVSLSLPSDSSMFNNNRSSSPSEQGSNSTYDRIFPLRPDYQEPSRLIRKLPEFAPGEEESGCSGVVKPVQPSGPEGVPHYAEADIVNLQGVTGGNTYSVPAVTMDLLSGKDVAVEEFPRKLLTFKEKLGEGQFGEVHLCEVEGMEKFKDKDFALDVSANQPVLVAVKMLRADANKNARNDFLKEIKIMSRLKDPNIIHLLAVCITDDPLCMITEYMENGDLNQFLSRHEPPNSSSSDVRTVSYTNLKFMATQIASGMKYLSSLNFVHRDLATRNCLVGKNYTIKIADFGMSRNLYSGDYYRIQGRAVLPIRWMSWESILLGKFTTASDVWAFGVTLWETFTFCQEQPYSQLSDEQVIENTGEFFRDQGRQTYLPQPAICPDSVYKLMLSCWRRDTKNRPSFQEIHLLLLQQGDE
The note with it: at 0.1 µM.

Experiment [3] concerns the target T1, Discoidin domain-containing receptor 2 (Homo sapiens). To be noted: at 1 µM.
In experiment [4] the target is Epidermal growth factor receptor (Homo sapiens) (UniProt P00533). To be noted: at 0.1 µM.
For experiment [5] the target is unchanged. The note with it: at 1 µM.
Experiment [6] deals with Epidermal growth factor receptor (Homo sapiens), P00533 [L858R]. The note with it: at 0.1 µM.
For experiment [7] the test system is unchanged. To be noted: at 1 µM.
Experiment [8] has as its system Epidermal growth factor receptor (Homo sapiens), P00533 [L861Q]. The note with it: at 0.1 µM.
Experiment [9] shares this test system. To be noted: at 1 µM.
Experiment [10] deals with Epidermal growth factor receptor (Homo sapiens), P00533 [T790M]. The note with it: at 0.1 µM.
Experiment [11] has the same test system. The note with it: at 1 µM.
Experiment [12] concerns Epidermal growth factor receptor (Homo sapiens), P00533 [L858R,T790M]. The note with it: at 0.1 µM.
Experiment [13] shares this test system. The note with it: at 1 µM.
For experiment [14], the target named is Ephrin type-A receptor 2 (Homo sapiens) (UniProt P29317). The note with it: at 0.1 µM.
For experiment [15] the target is unchanged. To be noted: at 1 µM.
Experiment [16] deals with T2, Ephrin type-A receptor 3 (Homo sapiens) (UniProt P29320).
T2 sequence (whole entry): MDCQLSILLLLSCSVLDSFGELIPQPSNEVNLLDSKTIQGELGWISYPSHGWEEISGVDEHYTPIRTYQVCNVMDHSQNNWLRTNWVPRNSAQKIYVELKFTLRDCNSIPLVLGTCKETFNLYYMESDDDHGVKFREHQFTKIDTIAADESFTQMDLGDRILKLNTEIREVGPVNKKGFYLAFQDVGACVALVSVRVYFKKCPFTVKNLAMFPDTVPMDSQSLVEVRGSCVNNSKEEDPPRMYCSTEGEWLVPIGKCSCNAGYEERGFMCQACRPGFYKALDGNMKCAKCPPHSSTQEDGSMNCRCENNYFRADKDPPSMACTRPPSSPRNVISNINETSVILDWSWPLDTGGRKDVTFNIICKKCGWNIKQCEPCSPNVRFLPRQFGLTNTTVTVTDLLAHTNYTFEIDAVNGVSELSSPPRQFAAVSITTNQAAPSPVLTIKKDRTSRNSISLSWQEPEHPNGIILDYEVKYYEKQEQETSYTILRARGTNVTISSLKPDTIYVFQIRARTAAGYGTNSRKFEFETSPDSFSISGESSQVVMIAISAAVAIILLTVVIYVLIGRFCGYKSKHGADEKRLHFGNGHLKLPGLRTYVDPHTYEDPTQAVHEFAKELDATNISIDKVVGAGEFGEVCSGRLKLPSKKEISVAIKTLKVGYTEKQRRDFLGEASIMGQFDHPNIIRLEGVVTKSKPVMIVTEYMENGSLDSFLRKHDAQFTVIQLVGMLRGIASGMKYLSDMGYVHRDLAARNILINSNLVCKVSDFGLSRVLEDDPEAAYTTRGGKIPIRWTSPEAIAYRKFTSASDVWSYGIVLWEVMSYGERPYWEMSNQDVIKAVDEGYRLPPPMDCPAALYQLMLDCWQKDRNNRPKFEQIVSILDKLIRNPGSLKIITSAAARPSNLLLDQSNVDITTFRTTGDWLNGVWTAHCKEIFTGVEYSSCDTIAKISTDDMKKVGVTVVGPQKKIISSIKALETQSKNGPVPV
To be noted: at 0.1 µM.

For experiment [17], the target named is T2, Ephrin type-A receptor 3 (Homo sapiens). The note with it: at 1 µM.
The target in experiment [18] is Ephrin type-A receptor 4 (Homo sapiens) (UniProt P54764). To be noted: at 0.1 µM.
Experiment [19] shares this target. To be noted: at 1 µM.
In experiment [20] the target is T3, Ephrin type-B receptor 2 (Homo sapiens) (UniProt P29323).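 Note: reported as mean inhibition of EPHB2, from the GSK PKIS dataset.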
T3 sequence (whole entry): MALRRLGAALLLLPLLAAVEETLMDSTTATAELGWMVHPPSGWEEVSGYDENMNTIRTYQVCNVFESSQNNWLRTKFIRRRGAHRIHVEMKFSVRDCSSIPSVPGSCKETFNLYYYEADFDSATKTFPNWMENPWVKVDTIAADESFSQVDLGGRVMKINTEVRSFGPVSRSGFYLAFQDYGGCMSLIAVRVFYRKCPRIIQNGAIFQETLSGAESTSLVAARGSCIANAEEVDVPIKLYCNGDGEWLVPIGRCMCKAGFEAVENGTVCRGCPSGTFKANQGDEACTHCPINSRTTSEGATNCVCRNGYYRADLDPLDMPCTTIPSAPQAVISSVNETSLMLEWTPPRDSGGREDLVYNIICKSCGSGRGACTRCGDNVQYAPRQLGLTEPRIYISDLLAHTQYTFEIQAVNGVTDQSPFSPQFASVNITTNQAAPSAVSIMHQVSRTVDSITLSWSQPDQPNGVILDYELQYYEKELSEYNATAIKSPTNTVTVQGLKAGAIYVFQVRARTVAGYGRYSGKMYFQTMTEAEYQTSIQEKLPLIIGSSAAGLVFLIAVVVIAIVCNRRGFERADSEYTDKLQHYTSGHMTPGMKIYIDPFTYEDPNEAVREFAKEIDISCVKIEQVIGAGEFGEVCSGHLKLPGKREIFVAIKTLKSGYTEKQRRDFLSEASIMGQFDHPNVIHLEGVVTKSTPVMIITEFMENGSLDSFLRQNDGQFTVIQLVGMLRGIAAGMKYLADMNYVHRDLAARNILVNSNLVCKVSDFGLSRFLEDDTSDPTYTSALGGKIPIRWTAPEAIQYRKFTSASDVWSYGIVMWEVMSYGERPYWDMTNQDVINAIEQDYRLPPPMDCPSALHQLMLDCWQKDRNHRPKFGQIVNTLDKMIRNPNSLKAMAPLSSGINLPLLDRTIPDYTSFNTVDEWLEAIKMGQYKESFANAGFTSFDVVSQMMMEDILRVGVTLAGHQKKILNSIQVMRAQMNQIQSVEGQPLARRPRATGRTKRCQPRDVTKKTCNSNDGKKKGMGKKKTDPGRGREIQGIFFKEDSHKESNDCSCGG
The note with it: at 0.1 µM.

Sequence of Epidermal growth factor receptor (Homo sapiens), P00533 [T790M] (P00533 whole entry T790M): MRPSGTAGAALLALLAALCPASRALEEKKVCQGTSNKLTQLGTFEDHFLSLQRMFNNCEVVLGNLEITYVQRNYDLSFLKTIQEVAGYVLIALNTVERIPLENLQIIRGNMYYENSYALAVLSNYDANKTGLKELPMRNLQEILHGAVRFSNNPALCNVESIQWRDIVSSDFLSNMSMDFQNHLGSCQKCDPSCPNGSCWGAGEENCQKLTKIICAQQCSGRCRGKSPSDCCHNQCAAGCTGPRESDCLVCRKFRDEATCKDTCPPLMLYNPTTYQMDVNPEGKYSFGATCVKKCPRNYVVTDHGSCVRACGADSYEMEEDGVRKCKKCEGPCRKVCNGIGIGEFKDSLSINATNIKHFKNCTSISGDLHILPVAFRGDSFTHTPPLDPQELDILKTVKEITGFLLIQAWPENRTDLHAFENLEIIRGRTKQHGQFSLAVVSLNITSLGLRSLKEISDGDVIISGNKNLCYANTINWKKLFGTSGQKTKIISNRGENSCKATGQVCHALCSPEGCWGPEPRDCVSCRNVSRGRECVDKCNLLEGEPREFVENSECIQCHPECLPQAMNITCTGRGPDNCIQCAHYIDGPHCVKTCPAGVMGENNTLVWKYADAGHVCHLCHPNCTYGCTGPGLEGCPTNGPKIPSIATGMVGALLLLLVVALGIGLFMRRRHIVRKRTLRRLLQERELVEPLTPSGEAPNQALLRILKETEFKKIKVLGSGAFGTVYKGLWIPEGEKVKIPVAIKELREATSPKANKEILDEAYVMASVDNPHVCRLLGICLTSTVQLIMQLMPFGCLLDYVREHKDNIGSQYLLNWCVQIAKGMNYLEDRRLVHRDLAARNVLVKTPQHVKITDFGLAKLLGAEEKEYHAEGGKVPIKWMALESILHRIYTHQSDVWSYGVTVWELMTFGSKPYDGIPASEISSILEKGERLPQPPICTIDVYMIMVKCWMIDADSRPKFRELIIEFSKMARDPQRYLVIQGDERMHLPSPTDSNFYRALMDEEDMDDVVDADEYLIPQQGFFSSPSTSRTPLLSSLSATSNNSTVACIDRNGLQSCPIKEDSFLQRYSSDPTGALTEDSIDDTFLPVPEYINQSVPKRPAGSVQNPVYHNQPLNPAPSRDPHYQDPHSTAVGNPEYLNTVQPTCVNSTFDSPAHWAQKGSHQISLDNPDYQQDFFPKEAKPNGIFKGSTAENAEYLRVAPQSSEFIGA
Sequence of Epidermal growth factor receptor (Homo sapiens) (P00533 whole entry): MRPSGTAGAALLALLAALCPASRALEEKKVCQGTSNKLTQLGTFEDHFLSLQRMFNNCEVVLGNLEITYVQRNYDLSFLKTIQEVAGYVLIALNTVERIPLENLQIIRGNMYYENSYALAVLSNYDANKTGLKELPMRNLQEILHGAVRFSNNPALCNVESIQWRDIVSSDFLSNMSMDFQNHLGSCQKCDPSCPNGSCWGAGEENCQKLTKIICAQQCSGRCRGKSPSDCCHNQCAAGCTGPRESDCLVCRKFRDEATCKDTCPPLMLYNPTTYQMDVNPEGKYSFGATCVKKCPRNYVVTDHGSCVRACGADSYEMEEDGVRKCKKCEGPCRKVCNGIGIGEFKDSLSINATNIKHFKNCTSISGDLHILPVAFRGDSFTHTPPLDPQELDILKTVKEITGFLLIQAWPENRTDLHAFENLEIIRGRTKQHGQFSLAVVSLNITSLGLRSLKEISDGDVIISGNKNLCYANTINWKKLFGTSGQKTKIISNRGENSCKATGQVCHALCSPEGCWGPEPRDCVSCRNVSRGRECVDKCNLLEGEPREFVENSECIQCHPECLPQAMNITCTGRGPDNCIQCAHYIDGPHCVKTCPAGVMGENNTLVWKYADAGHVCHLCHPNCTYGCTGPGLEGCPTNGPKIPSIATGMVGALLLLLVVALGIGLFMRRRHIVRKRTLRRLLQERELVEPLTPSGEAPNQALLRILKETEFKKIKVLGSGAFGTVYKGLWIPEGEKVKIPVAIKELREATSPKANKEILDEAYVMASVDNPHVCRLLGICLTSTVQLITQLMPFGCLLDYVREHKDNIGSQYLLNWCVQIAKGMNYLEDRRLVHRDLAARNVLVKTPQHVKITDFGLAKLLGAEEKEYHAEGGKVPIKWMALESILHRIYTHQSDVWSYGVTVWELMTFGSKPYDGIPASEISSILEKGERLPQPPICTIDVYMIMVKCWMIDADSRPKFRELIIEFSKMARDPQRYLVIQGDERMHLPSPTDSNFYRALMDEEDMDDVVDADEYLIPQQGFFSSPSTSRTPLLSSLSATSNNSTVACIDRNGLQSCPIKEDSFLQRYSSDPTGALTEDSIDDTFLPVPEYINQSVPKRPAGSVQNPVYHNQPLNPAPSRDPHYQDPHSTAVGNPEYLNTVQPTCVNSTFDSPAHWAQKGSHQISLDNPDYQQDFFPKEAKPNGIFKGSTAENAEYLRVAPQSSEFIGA
Sequence of Epidermal growth factor receptor (Homo sapiens), P00533 [L861Q] (P00533 whole entry L861Q): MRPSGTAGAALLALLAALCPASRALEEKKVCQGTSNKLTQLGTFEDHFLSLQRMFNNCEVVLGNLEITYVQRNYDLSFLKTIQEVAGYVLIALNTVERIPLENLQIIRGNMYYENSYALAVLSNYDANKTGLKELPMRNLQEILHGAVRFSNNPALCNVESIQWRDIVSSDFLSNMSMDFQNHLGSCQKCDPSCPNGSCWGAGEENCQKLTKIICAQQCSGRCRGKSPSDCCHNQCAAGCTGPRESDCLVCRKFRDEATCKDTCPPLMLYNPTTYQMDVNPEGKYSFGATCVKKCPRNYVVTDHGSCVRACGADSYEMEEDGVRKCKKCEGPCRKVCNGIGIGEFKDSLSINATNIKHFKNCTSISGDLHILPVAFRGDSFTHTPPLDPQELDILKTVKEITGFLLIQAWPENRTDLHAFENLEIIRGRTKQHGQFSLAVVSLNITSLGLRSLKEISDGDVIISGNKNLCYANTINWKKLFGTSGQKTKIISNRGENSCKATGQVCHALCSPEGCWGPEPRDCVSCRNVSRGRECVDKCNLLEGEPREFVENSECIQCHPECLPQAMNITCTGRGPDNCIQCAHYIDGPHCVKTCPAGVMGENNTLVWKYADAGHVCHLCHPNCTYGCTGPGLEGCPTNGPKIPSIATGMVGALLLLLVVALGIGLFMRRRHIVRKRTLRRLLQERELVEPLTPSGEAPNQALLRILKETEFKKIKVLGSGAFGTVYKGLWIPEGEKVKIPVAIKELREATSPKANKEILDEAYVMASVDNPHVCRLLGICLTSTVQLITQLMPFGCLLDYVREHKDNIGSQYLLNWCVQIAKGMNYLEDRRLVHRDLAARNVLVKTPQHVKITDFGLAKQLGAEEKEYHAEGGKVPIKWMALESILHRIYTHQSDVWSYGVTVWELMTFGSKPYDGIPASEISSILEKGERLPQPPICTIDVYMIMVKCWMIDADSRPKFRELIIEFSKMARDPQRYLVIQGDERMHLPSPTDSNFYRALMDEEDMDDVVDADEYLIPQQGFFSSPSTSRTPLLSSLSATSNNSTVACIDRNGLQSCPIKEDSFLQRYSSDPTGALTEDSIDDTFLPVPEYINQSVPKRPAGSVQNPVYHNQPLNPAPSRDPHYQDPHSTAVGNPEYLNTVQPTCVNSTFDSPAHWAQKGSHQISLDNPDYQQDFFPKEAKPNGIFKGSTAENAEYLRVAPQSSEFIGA
Sequence of Tyrosine-protein kinase CSK (Homo sapiens) (P41240 2-450 limits assumed): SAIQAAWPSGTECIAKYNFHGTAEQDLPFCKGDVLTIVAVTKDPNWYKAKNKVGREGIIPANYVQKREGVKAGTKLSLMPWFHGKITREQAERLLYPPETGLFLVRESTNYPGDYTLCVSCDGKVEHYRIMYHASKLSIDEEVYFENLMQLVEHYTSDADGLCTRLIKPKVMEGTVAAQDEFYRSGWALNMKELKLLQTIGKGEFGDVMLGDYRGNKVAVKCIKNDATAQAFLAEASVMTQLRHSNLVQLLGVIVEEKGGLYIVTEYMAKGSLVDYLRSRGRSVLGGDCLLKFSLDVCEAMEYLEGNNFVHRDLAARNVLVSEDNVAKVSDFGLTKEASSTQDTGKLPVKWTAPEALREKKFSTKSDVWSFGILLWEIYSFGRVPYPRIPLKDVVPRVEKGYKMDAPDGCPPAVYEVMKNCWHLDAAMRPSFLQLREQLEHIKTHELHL
Sequence of Ephrin type-A receptor 4 (Homo sapiens) (P54764 whole entry): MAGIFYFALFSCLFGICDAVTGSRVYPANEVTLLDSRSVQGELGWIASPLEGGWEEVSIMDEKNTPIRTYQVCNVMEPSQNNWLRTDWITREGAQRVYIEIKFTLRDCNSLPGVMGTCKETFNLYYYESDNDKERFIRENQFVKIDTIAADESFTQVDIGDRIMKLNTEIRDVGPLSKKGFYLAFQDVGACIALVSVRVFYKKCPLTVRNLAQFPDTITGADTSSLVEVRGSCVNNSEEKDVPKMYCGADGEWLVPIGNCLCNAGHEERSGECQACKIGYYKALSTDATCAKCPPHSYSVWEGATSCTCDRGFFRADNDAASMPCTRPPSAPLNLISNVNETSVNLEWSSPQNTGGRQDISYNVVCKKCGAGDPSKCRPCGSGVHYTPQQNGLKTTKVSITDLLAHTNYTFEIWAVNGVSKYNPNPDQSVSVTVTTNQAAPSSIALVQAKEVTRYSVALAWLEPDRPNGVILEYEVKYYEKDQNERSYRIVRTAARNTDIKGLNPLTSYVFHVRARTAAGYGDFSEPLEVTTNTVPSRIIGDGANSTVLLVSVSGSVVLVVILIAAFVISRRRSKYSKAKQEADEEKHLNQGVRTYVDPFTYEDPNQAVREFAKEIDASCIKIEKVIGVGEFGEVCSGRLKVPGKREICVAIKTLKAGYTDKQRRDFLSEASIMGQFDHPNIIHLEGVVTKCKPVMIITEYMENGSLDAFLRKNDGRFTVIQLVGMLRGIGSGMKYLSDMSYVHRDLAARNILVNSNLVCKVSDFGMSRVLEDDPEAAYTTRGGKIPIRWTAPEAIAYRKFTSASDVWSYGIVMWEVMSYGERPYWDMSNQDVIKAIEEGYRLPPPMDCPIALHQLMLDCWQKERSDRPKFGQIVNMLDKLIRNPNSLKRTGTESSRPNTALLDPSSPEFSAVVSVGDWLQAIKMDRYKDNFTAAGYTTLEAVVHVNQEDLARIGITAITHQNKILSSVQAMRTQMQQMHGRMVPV

Usually inhibition stands for the drop in the measured response relative to a control, in per cent. Consider `O=C(Nc1n[nH]c2nc(-c3ccc(O)cc3)c(Br)cc12)C1CC1`, for which the inhibition turned out to be 10.9% in [1]; 2.17% in experiment [2]; 4.12% in experiment [3]; 5.76% in [4]; 6.97% in [5]; 5.48% in experiment [6]. Moreover, the inhibition is 9.71% in experiment [7]; 6.22% in experiment [8]; 7.61% in [9]; 4.95% in [10]; 5.37% in [11]; 6.72% in experiment [12]. For the same molecule, the inhibition in experiment [13] came out at 8.16%; in experiment [14], 4.79%; in [15], 24.2%; in experiment [16] it was 8.45%; in experiment [17] it was 14%; in experiment [18], 15.2%. The inhibition worked out at 39.2% in [19] and 11.9% in experiment [20].
`NC(=O)c1ccc(Oc2nccc(-c3c(-c4ccc(F)cc4)ncn3C3CCNCC3)n2)cc1`: the inhibition came to 4.26% in experiment [1]; 0.13% in experiment [2]; 0.3% in experiment [3]; 0.48% in experiment [4]; 1.21% in experiment [5]; 3.13% in experiment [6]. The inhibition was determined as 2.9% in experiment [7]; 2.71% in experiment [8]; 5.43% in [9]; 2.31% in experiment [10]; 4.36% in [11]; 3.71% in [12]. The inhibition in [13] stood at 1.81%; in experiment [14] it was 2.58%; in experiment [15], 1.73%; in [16] it was 2.37%; in [17] it was 5.3%; in experiment [18], 8.5%. Besides, the inhibition in experiment [19] worked out at 11%; in experiment [20], 8.08%.
As for `CCS(=O)(=O)c1ccc(OC)c(Nc2ncc(-c3ccccc3Cl)o2)c1`, the inhibition was 1.96% in experiment [1]; 3.73% in experiment [2]; 8.46% in [3]; -0.49% in [4]; 0.66% in [5]; -1.25% in [6]. The inhibition in experiment [7] was 7.46%; in experiment [8], 2.33%; in experiment [9], 1.22%; in experiment [10], 1.78%; in [11], 3.29%; in experiment [12], -1.69%. In addition, the inhibition in experiment [13] was -0.03%; in experiment [14] it was 1.32%; in experiment [15], 1.73%; in [16] it was 5.46%; in experiment [17] it was 4.36%; in experiment [18], 5.58%. Further, the inhibition in experiment [19] came to 9.33%; in [20] it was 4.99%.
For the molecule `NC(=O)c1cc(-c2ccc(F)cc2)cc(-c2ccncc2)c1N`, the inhibition in [1] is 5.4%; in experiment [2], 1.42%; in [3], 2.13%; in [4], -0.24%; in [5], 5.03%; in [6], 5.96%. The inhibition in experiment [7] was found to be 7.27%; in experiment [8], 4.19%; in experiment [9] it was 7.37%; in experiment [10] it was 1.23%; in [11], 3.83%; in experiment [12], 0.39%. Moreover, the inhibition was -0.62% in [13]; 0.4% in experiment [14]; 3.67% in experiment [15]; 4.53% in experiment [16]; 2.83% in experiment [17]; 10.1% in experiment [18]. In addition, the inhibition in [19] stood at 12.7%; in experiment [20] it was 5.78%.
Regarding `COc1cccc(-n2cnc3c(N/N=C/c4ccncc4)ncnc32)c1`, the inhibition in experiment [1] is 7.17%; in experiment [2], -0.19%; in [3], 1.99%; in [4], 2.02%; in experiment [5] it was 8.31%; in experiment [6], 5.72%. Besides, the inhibition was 30.8% in experiment [7]; 1.61% in [8]; 10.6% in experiment [9]; -0.92% in experiment [10]; 5.78% in experiment [11]; -1.35% in experiment [12]. Also, the inhibition is 6.65% in experiment [13]; -0.82% in experiment [14]; 0.55% in [15]; -3.39% in experiment [16]; -0.79% in experiment [17]; 3.18% in experiment [18]. Besides, the inhibition in experiment [19] amounted to 25.6%; in experiment [20], 2.42%.
With `Cc1nnc(-c2ccc(C)c(-c3ccc(C(=O)NCc4ccc(Cl)cc4)cc3)c2)o1`, the inhibition in experiment [1] was 5.62%; in [2], 0.22%; in experiment [3], -0.21%; in experiment [4], -3.58%; in experiment [5], -0.27%; in [6], 1.36%. The inhibition in experiment [7] came out at 2.71%; in experiment [8] it was 2.71%; in experiment [9], 1.09%; in experiment [10], 0.7%; in [11] it was 3.59%; in experiment [12], 1.86%. Further, the inhibition is 2.04% in [13]; -3.78% in experiment [14]; -3.32% in experiment [15]; -0.26% in experiment [16]; -1.93% in experiment [17]; 6.29% in experiment [18]. Besides, the inhibition in experiment [19] came out at 5.1%; in [20], 2.73%.
`O=C(Nc1n[nH]c2nc(-c3ccco3)ccc12)C1CC1`: the inhibition in experiment [1] was 4.82%; in experiment [2] it was 5.94%; in experiment [3] it was 7.53%; in experiment [4], 2.44%; in experiment [5], 4.53%; in [6] it was -0.69%. The inhibition in experiment [7] was 4.35%; in experiment [8], 1.04%; in experiment [9] it was 1.77%; in experiment [10] it was 0.31%; in experiment [11], -1.02%; in [12], 0.52%. Besides, the inhibition in experiment [13] was -1.34%; in [14], -1.58%; in experiment [15], 2.15%; in experiment [16] it was 1.58%; in [17], 2.28%; in [18] it was 6.1%. In addition, the inhibition in experiment [19] came out at 7.98%; in experiment [20], 6.87%.

Values taken from ChEMBL document CHEMBL1961873, “Compounds: GSK PKIS; Assays: Nanosyn kinase panel” (2012).
